“And” between values parts separate entries of the source, which are not always exact repeats. Equal values may be shown once. Inconclusive results are not listed. Unmarked numbers belong to inactive results. The source made the active and inactive calls. Calls come from the whole dose curve; as a rule, active = well fitted inhibition curve with a large enough effect; inconclusive = small, poorly fitted or top-dose-only effect; inactive = flat fitted curve, though single readings scatter. *1 amine or outer side, *2 acyl side, *3 side chain or, on linkers, in order; H or OH if unused. Where a SMILES comes first, the peptide text is derived from it. Bridges are numbered along the chain shown (N, C = ends). [ ]: non-standard residue; d: D form. The star is where a group is joined. pTerphenylCO(4''-OnC5H11) = CCCCCOc1ccc(-c2ccc(-c3ccc(C(=O)*)cc3)cc2)cc1; Orn(4R-OH,5R-OH) = O=C([C@H](C[C@@H](O)[C@@H](O)N[*:3])N[*:1])[*:2]; hTyr(3S-OH,4S-OH) = N[C@H](C(=O)O)[C@H](O)[C@@H](O)c1ccc(O)cc1; Pro(3S-OH,4S-Me) = C[C@H]1CN[C@H](C(=O)O)[C@H]1O; Hyp = O=C(O)[C@@H]1C[C@@H](O)CN1
% is set by controls: 0 for no effect and ±100 for the full control effect; potency is the fitted concentration of half-maximal effect.

The subject of the first test is HaCat. The test is described as follows: Cytotoxic Profiling of Annotated Libraries Using Quantitative High-Throughput Screening (AID 1296008). Note: nearly all actives have a fitted effect of over 60% in size. To be noted: Five cell lines viability, CellTiter-Glo ATP luminescence, 48-72 h; max response: stronger effect = lower value. The gist of the method:
(§1)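 Cytotoxicity was measured as CellTiter-Glo ATP luminescence, read after 10 min at room temperature. Compound treatment of the cells lasted 48 or 72 hr at 37 degrees Celsius in a qHTS format.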
In general terms: Cellular ATP, detected with luciferase, serves as a proxy for viable cell number.
Turning to `C/C(=C\CCC(C)C1=CCC2(C)OC3=C(CC12)C(=O)C(O)CC3)CO` (stereo not given), the max response is -38%. As to `O=C(Nc1ccccc1Cl)c1cnc2ccc(C3CCNCC3)cn12`, the Potency was 1640 nM (active). Regarding `CC(C)n1c(=O)c(C(=O)NC2CC3CCC(C2)N3C[C@@H](O)CN(C)S(C)(=O)=O)cc2ccccc21` (stereo not given in full), the max response is -16.2%.

Regarding `C=CCCN1CCC2(CC1)CN(C(=O)c1c(F)cccc1F)c1ccc(Cl)cc12`, the max response is -0.627%.

`CC(C)(CNC(=O)c1cccc(-c2noc(C(F)(F)F)n2)c1)c1coc(-c2ccccc2)n1`: the max response is -1.63%. Same read-out and setting: under `CCC(C)C(=O)OC12C(OC(C)=O)C(C)C3(O)C(C=C(CO)CC4(O)C(=O)C(C)=CC43)C1C2(C)C` (stereo not given) stands -11.4%; under `CC1=CC2/C=C(\C)CCC(O)C(=O)C(O)CC(=O)C23C(=O)NC(CC(C)C)C3C1C` (stereo not given), -78.4%; under `Cc1ccc(C(C)C)c(O[C@@H]2O[C@H](CO)[C@@H](O)[C@H](O)[C@H]2O)c1`, -17.5%.

Consider `CN(C)C(=O)Nc1cccc(-c2ccc(N(C)C)cc2)c1`, for which the max response is -0.332%. On the same count and under the same terms, under `O=[N+]([O-])c1cn2c(n1)OC[C@@H](OCc1ccc(-c3ccc(OC(F)(F)F)cc3)nc1)C2` stands -7.6%; under `C/C(=C\CO[C@@H]1O[C@H](CO[C@H]2OC[C@](O)(CO)[C@H]2O)[C@@H](O)[C@H](O)[C@H]1O)C(C)(C)O`, -2.99%. On the same count and under the same terms, under `CN(C)S(=O)(=O)c1ccc(NC(=S)N2CCC(C(O)(c3ccccc3)c3ccccc3)CC2)cc1` stands 3.08%; under `C=CC(C)(O)CC[C@@H]1[C@@]2(C)CCCC(C)(C)C2CC[C@@]1(C)O` (stereo not given in full), -28.7%; under `Cc1c(C(=O)NCc2cccnc2)nn(-c2ccc(Cl)cc2Cl)c1-c1ccc(Cl)cc1`, -13.1%.

As for `C=C1CCN([C@H](C)[C@](O)(Cn2cncn2)c2ccc(F)cc2F)CC1`, the max response is -11.9%. Still for that read-out and setting: under `CC(C)c1noc(C2CCN(c3ncnc(Nc4ccc(S(C)(=O)=O)cc4F)c3[N+](=O)[O-])CC2)n1` stands 1.98%. For the compound `CNC(=O)c1ccc2c(c1)CCO[C@H]2CCN1CCN(c2ccc(OC)cc2)CC1`, the max response is -0.835%. In the case of `COc1cc(N(C)CCN(C)C)c(N)cc1Nc1nccc(-c2cn(C)c3ccccc23)n1`, the max response was -1.2%. The same measure, in the same setting: under `COc1cc(-c2nc(N[C@H](CO)Cc3ccccc3)ccc2C(=O)NCCOc2ccccc2)cc(OC)c1OC` stands -1.78%; under `C=CC(C)(O)CC/C=C(/C)COC(=O)C(C)C1CCC(C)(C=C)O1` (stereo not given), 3.72%. Same read-out and setting: under `CC(=O)OC1C(OC(=O)c2ccccc2)C2C(C)(C)CCC(OC(C)=O)C2(C)C23CCC(C)(C2)C(=O)CC13` (stereo not given) stands -16.6%; under `C/C=C(\C)C(=O)OC1C(C)C2(O)C(C=C(CO)CC3(O)C(=O)C(C)=CC32)C2C(C)(C)C12OC(C)=O` (stereo not given), -5.6%; under `CCCCCOc1ccc(-c2ccc(-c3ccc(C(=O)N[C@H]4C[C@@H](O)[C@@H](O)NC(=O)[C@@H]5[C@@H](O)[C@@H](C)CN5C(=O)[C@H]([C@@H](C)O)NC(=O)[C@H]([C@H](O)[C@@H](O)c5ccc(O)cc5)NC(=O)[C@@H]5C[C@@H](O)CN5C(=O)[C@H]([C@@H](C)O)NC4=O)cc3)cc2)cc1` ({pTerphenylCO(4''-OnC5H11)}-[Orn(4R-OH,5R-OH)]T[Hyp][hTyr(3S-OH,4S-OH)]T[Pro(3S-OH,4S-Me)]; lactam 1-C), 3.64%.

For the compound `C[C@@H](O[C@H]1OCCN(Cc2nn(P(=O)(O)O)c(=O)[nH]2)[C@H]1c1ccc(F)cc1)c1cc(C(F)(F)F)cc(C(F)(F)F)c1`, the max response was -1.44%. Turning to `CCC[C@@]1(CCc2ccccc2)CC(O)=C([C@H](CC)c2cccc(NS(=O)(=O)c3ccc(C(F)(F)F)cn3)c2)C(=O)O1`, the max response is 2.03%. Turning to `O=c1[nH]cnc2c([C@@H]3N[C@H](CO)[C@@H](O)[C@H]3O)c[nH]c12`, the max response is -34.4%.

`Clc1ncoc1-c1c[nH]c2ccccc12`: the max response was -17.9%. For the compound `Nc1nc2c(s1)CCN(Cc1ccc(Cl)cc1)CC2`, the max response is -24.3%.

Another test concerns KB-3-1. The test is described as above. To be noted: Five cell lines viability, CellTiter-Glo ATP luminescence, 48-72 h; max response: stronger effect = lower value. The procedure, abridged:
as §1
On to `C[C@@H]1O[C@@H](O[C@H]2CC[C@@]3(C)C(CC[C@]4(C)C3CC=C3[C@@H]5CC(C)(C)CC[C@]5(C(=O)O[C@@H]5O[C@H](CO)[C@@H](O)[C@H](O)[C@H]5O)CC[C@]34C)[C@]2(C)CO)[C@H](O)[C@H](O[C@@H]2O[C@H](CO)[C@@H](O)[C@H](O)[C@H]2O)[C@H]1O` (stereo not given in full), for which the outcome was inactive. As to `Cc1ccc(C2(C(=O)N3CCC(n4nc(-c5ccccc5)oc4=O)CC3)CC2)cc1`, the max response is -8.37%. On the same count and under the same terms, under `O=C(NCc1ccccc1-c1ccccc1C(=O)NCCc1ccccn1)OCc1ccccc1` stands 8.57%; under `OC1(CN2CCC(COc3noc4cccc(O[C@@H]5CCOC5)c34)CC2)CCOCC1`, 2.03%. For `NS(=O)(=O)c1ccc(N2N=C(c3ccccc3)CC2c2ccccc2)cc1` (stereo not given), the max response was -12.2%. Same read-out and setting: the value for `CCC[C@H](N[C@H]1CCc2cc(F)cc(F)c2C1)C(=O)Nc1cn(C(C)(C)CNCC(C)(C)C)cn1` was -17.7%. `Cc1[nH]c2ccccc2c1CCNCc1ccc(/C=C/C(=O)NO)cc1`: the Potency is 82 nM (active). Turning to `CCCCc1ccc(NS(=O)(=O)c2ccc(F)cc2)cc1`, the max response was 4.06%.

Turning to `C=C1CCC2[C@](C)(CCC[C@@]2(C)C=O)[C@H]1CC/C(C)=C/CO` (stereo not given in full), the compound was classed as inactive. For the compound `O=C(NCCCc1ccccc1)C1CCC(CNS(=O)(=O)c2cccc3nsnc23)CC1` (stereo not given), the max response is -11.8%. On the same count and under the same terms, the value for `O=C(NCC1(N2CCN(c3ccccc3)CC2)CCOCC1)c1cccnc1Sc1ccccc1` was 1.24%. As for `COCCNCc1ccc(-c2cc3nccc(Oc4ccc(NC(=O)C5(C(=O)Nc6ccc(F)cc6)CC5)cc4F)c3s2)nc1`, the Potency was 6510 nM (active).

Regarding `C/C(=C\CCC(C)C1=CCC2(C)OC3=C(CC12)C(=O)C(O)CC3)CO` (stereo not given), the max response is -18.5%.

For the compound `O=C(Nc1ccccc1Cl)c1cnc2ccc(C3CCNCC3)cn12`, the max response is 2.96%. Still for that read-out and setting: the value for `CC(C)n1c(=O)c(C(=O)NC2CC3CCC(C2)N3C[C@@H](O)CN(C)S(C)(=O)=O)cc2ccccc21` (stereo not given in full) was -11.4%. Regarding `C=CCCN1CCC2(CC1)CN(C(=O)c1c(F)cccc1F)c1ccc(Cl)cc12`, the result was inactive. On to `CC(C)(CNC(=O)c1cccc(-c2noc(C(F)(F)F)n2)c1)c1coc(-c2ccccc2)n1`, for which the max response is -6.73%. As to `CCC(C)C(=O)OC12C(OC(C)=O)C(C)C3(O)C(C=C(CO)CC4(O)C(=O)C(C)=CC43)C1C2(C)C` (stereo not given), the call was inactive.

As to `CC1=CC2/C=C(\C)CCC(O)C(=O)C(O)CC(=O)C23C(=O)NC(CC(C)C)C3C1C` (stereo not given), the max response is 2.51%. Same read-out and setting: the value for `Cc1ccc(C(C)C)c(O[C@@H]2O[C@H](CO)[C@@H](O)[C@H](O)[C@H]2O)c1` was -7.27%; that for `CN(C)C(=O)Nc1cccc(-c2ccc(N(C)C)cc2)c1` was -4.8%; that for `O=[N+]([O-])c1cn2c(n1)OC[C@@H](OCc1ccc(-c3ccc(OC(F)(F)F)cc3)nc1)C2` was -0.53%. As for `C/C(=C\CO[C@@H]1O[C@H](CO[C@H]2OC[C@](O)(CO)[C@H]2O)[C@@H](O)[C@H](O)[C@H]1O)C(C)(C)O`, the max response was 2.14%.

`CN(C)S(=O)(=O)c1ccc(NC(=S)N2CCC(C(O)(c3ccccc3)c3ccccc3)CC2)cc1`: the max response is -18.9%. Regarding `C=CC(C)(O)CC[C@@H]1[C@@]2(C)CCCC(C)(C)C2CC[C@@]1(C)O` (stereo not given in full), the max response is -9.76%. Same read-out and setting: under `Cc1c(C(=O)NCc2cccnc2)nn(-c2ccc(Cl)cc2Cl)c1-c1ccc(Cl)cc1` stands -24%; under `C=C1CCN([C@H](C)[C@](O)(Cn2cncn2)c2ccc(F)cc2F)CC1`, -0.073%; under `CC(C)c1noc(C2CCN(c3ncnc(Nc4ccc(S(C)(=O)=O)cc4F)c3[N+](=O)[O-])CC2)n1`, -4.1%. The same measure, in the same setting: the value for `CNC(=O)c1ccc2c(c1)CCO[C@H]2CCN1CCN(c2ccc(OC)cc2)CC1` was -8.62%; that for `COc1cc(N(C)CCN(C)C)c(N)cc1Nc1nccc(-c2cn(C)c3ccccc23)n1` was -6.79%. On the same count and under the same terms, under `COc1cc(-c2nc(N[C@H](CO)Cc3ccccc3)ccc2C(=O)NCCOc2ccccc2)cc(OC)c1OC` stands 7.13%. For the compound `C=CC(C)(O)CC/C=C(/C)COC(=O)C(C)C1CCC(C)(C=C)O1` (stereo not given), the max response was 8.61%. On to `CC(=O)OC1C(OC(=O)c2ccccc2)C2C(C)(C)CCC(OC(C)=O)C2(C)C23CCC(C)(C2)C(=O)CC13` (stereo not given), for which the max response is 6.15%. Take `C/C=C(\C)C(=O)OC1C(C)C2(O)C(C=C(CO)CC3(O)C(=O)C(C)=CC32)C2C(C)(C)C12OC(C)=O` (stereo not given): the max response is 3.13%. With `CCCCCOc1ccc(-c2ccc(-c3ccc(C(=O)N[C@H]4C[C@@H](O)[C@@H](O)NC(=O)[C@@H]5[C@@H](O)[C@@H](C)CN5C(=O)[C@H]([C@@H](C)O)NC(=O)[C@H]([C@H](O)[C@@H](O)c5ccc(O)cc5)NC(=O)[C@@H]5C[C@@H](O)CN5C(=O)[C@H]([C@@H](C)O)NC4=O)cc3)cc2)cc1` ({pTerphenylCO(4''-OnC5H11)}-[Orn(4R-OH,5R-OH)]T[Hyp][hTyr(3S-OH,4S-OH)]T[Pro(3S-OH,4S-Me)]; lactam 1-C), the compound was classed as inactive. `C[C@@H](O[C@H]1OCCN(Cc2nn(P(=O)(O)O)c(=O)[nH]2)[C@H]1c1ccc(F)cc1)c1cc(C(F)(F)F)cc(C(F)(F)F)c1`: the max response is 6.69%. Still for that read-out and setting: under `CCC[C@@]1(CCc2ccccc2)CC(O)=C([C@H](CC)c2cccc(NS(=O)(=O)c3ccc(C(F)(F)F)cn3)c2)C(=O)O1` stands -13.2% and -6.18%.
